These results are taken from PubChem BioAssay (NCATS).

SMILES strings stand for the structures. Records with an inconclusive call do not appear. Values without a mark were called inactive. Active and inactive are the calls of the source. The call rests on the fitted dose curve; in most records, active means well fitted cell-killing curve with a large enough effect; inconclusive means small, poorly fitted or top-dose-only effect; inactive means flat fitted curve, though single readings scatter.
Potency means the concentration at half of the fitted maximal effect.

The test is described as follows: Cellular viability qHTS for adrenocortical cancer (ACC) cell line NCI-H295R (AID 1963990). Further: nearly all actives have a fitted effect of over 60% in size.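 On activity change, negative = viability loss: 0% = DMSO only wells and -100% = full killing with cytotoxic reference compound.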 The settings on record: CellTiter-Glo ATP luminescence, 48 h; series mostly up to 46.1 µM; activity change, negative = viability loss: at the top concentration. The procedure, abridged: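 Readout: CellTiter-Glo luminescence, 20 min RT. Exposure: 48 h, 37C/5% CO2. Cells: NCI-H295R, ITS-DMEM serum-free. Range: up to 46 uM. Analysis: 4PL fit, IC50 plus efficacy.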
On the technique in general: qHTS replaces the single test concentration by a dilution series.
Take `CSc1ccc(C(=O)/C=C/c2cc(C)c(OC(C)(C)C(=O)O)c(C)c2)cc1`: the Potency was 39.8 µM (active).
On the same count and under the same terms, the result for `NC(=O)C1(N2CCCCC2)CCN(CCCN2c3ccccc3CCc3ccc(Cl)cc32)CC1` reads 2.91 µM (active); that for `COc1cc(N2CCN(C)CC2)ccc1Nc1ncc2c(n1)N(C)c1ccccc1C(=O)N2C`, 14.1 µM (active); that for `O=C(O)C[C@H](O)C[C@H](O)/C=C/c1c(C2CC2)nc2ccccc2c1-c1ccc(F)cc1`, 3.55 µM (active).
Turning to `CNCc1ccccc1`, the “activity change, negative = viability loss” value was 0.248%.
